Assay outcomes from PubChem BioAssay.
Many of the other results were omitted from the sample, so hits are more common in it than they were.
CHX counter: counter-screen hit for Shiga toxin inhibitors, cycloheximide | cell reporter, cycloheximide protein synthesis inhibition counterscreen | max response, % | actives 12% (n = 300,000); in the data active = max response mostly above about 13%, no sharp cut-off; inactive = mostly below about 14%; also: read at 38.3 µM for the half of the compounds with a filed dose
LmPK inh: inhibitors of Leishmania mexicana pyruvate kinase. Q27686. purified LmPK, Kinase-Glo ATP luminescence, 1 h. Potency, µM (doses to about 57.5 µM), usual class: inhibitors. actives 0.37% (n = 290,000). AID 1721
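In 50 mM imidazole pH 7.2 with 7 mM MgCl2, LmPK (0.1 nM) turned over PEP (0.5 mM) and ADP (0.1 mM) for 1 h at room temperature. Luciferase read-out of ATP.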
RE007 growth inh: less growth of the S. pombe RE007 Vpr strain. S. pombe RE007 Vpr strain, BacTiter-Glo ATP luminescence, 24 h. Potency, µM (doses to about 92.2 µM), usual class: inhibitors. actives 0.21% (n = 360,000); active = well fitted falling curve with a large enough effect; inconclusive = small, poorly fitted or top-dose-only effect; inactive = no such curve, though single readings can be large or run the other way; also: nearly all actives have a fitted effect of over 50% in size
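Fission yeast strain RE007, carrying one chromosomally integrated HIV-1 vpr copy, was seeded at OD 0.01 in PMG+AL medium with 23 nL pinned compound. After 24 h at 30 °C and 99% humidity, viability was read by BacTiter-Glo luminescence.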
Giardia FBPA inh: inhibitors of Giardia lamblia fructose-1,6-bisphosphate aldolase; A8B2U2; actives 0.71% (n = 290,000); Potency, µM (doses to about 59.6 µM), hits mostly inhibitors; purified Giardia FBPA; also: nearly all actives have a fitted effect of over 55% in size
Target sequence (A8B2U2 whole entry, looked up): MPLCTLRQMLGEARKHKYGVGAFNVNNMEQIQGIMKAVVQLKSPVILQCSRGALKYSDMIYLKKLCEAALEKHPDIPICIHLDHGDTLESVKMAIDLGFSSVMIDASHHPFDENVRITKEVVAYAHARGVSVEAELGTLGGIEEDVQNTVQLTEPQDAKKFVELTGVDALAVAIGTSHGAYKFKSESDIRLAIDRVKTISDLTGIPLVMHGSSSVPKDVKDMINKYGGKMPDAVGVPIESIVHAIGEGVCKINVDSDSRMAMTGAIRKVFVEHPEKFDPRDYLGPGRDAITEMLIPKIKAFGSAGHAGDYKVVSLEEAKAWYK
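40 nM FBPA preincubated 10 min at RT with compound (up to 57.5 uM final), then substrate plus GAPDH/TPI/NAD/arsenate coupling and diaphorase/resazurin added. Fluorescence read after 20 min at RT, 525/598 nm.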
Shiga inhibitor: blocks Shiga toxin action in Vero cells; AID 2315; actives 9.2% (n = 290,000); Vero cells, Shiga toxin protein synthesis inhibition reporter; inhibition, % at 38.7 µM; in the data active = inhibition mostly above about 28%, no sharp cut-off; inactive = mostly below about 43%
Tb PYK inh: blocks Trypanosoma brucei pyruvate kinase; TbPYK enzyme, Kinase-Glo Plus ATP luminescence, 45 min; actives 0.12% (n = 410,000); Q57TT1; Potency, µM (top dose mostly 76.8 µM), most hits filed as inhibitors; also: nearly all actives have a fitted effect of over 50% in size
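Activity of T. brucei pyruvate kinase was followed by Kinase-Glo Plus luminescence after the enzyme reacted 45 min at room temperature with 130 uM ADP (final) and substrate. Test compounds were added before ADP at multiple concentrations.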
Each line names hits and unclear results; the compound was inactive in the other large screens. Unless noted, calls follow the shape of the dose curve; as a rule, active = well fitted curve in the direction sought with a large enough effect; inconclusive = small, poorly fitted or top-dose-only effect, or another doubt; inactive = no such curve, though single readings can be large; an effect the other way counts as inactive or inconclusive.

Cc1cc(C)nc(Nc2nc(-c3ccccc3)cs2)n1	CHX counter 53.4, Shiga inhibitor 72.8
COc1ccccc1CN1CCC2(CC1)CCN(S(C)(=O)=O)CC2	none (no result: CHX counter, LmPK inh, RE007 growth inh, Shiga inhibitor)
O=C(/C=C/c1ccco1)N1CCc2ccccc21	CHX counter 29, LmPK inh 7.9µM, RE007 growth inh inconclusive, Shiga inhibitor 59, Tb PYK inh inconclusive
OCCOCCOc1ccc(-c2nn[nH]n2)cc1	none
CCOc1ccc(C)cc1-n1nc2ccccc2n1	CHX counter 20
COc1cc(C2CC(=O)N(c3ccccc3)C3=C2C(=O)OC3)cc(OC)c1OC (configuration not stated)	none (no result: CHX counter, LmPK inh, RE007 growth inh, Giardia FBPA inh, Shiga inhibitor)
O=C(NCc1nc2cccnc2n1Cc1ccc(F)cc1)c1ccccc1C(F)(F)F	none (no result: CHX counter, LmPK inh, RE007 growth inh, Giardia FBPA inh, Shiga inhibitor)
O=C1CCCC=C1[C@H](O)CCCCBr	none (no result: CHX counter, LmPK inh, RE007 growth inh, Shiga inhibitor, Tb PYK inh)
O=C(c1ccc(-c2cc(Cl)ccc2Cl)o1)N1CCOCC1	CHX counter 16
CCCCOC(=O)c1ccc(NC(=O)c2cc3c(=O)n4cccc(C)c4nc3s2)cc1	none (no result: CHX counter, LmPK inh, RE007 growth inh, Giardia FBPA inh, Shiga inhibitor)
CCCSc1nnc(Nc2ccccc2C)s1	CHX counter 62, Shiga inhibitor 63
Cc1ccc(OCC(=O)Nc2ccc(F)cc2)c([N+](=O)[O-])n1	CHX counter 56, Shiga inhibitor active
CCn1c(=O)cc(OCC(=O)NCc2ccccc2OC)c2ccccc21	none (no result: CHX counter, LmPK inh, RE007 growth inh, Giardia FBPA inh, Shiga inhibitor)
O=C(Nc1nccs1)c1ccc(-c2ccccc2[N+](=O)[O-])o1	CHX counter 54, Shiga inhibitor 106
Cc1csc(NC(=O)c2ccc3c(=O)n4c(nc3c2)CCCCC4)n1	CHX counter 27, Shiga inhibitor 63
O=C(NC(=S)Nc1cccc2c(O)cccc12)c1ccco1	CHX counter 25.8, Giardia FBPA inh inconclusive, Shiga inhibitor 108.6
CCOc1ccc(-c2cccc(NC(=O)COc3ccccc3)c2)nn1	CHX counter 26.6
Cc1cc(C)c(Nc2nc3ccccc3n3c(C)nnc23)c(C)c1	none (no result: CHX counter, LmPK inh, RE007 growth inh, Giardia FBPA inh, Shiga inhibitor)
O=C(N/N=C/c1c[nH]c2ccccc12)c1ccncc1	none
COc1ccc(CCN=CC2=C(O)CC(C)(C)CC2=O)cc1	none
COc1ccccc1NC(=O)COC(=O)c1ccc2c(=O)n3c(nc2c1)CCC3	none (no result: CHX counter, LmPK inh, Giardia FBPA inh, Shiga inhibitor)
CC(=O)N1CCN(C(=S)c2ccc(N(C)C)cc2)CC1	none
CCOC(=O)c1ccc(NC(=O)NCCN2CCCCC2)cc1	CHX counter 9.3
Cc1ccc(-n2c(C)cc(C(=O)CSc3n[nH]c(N)n3)c2C)cc1	CHX counter 10.0
c1cncc(-c2cncnc2NCc2cccs2)c1	none (no result: CHX counter, LmPK inh, RE007 growth inh, Shiga inhibitor, Tb PYK inh)
CCOc1ccc2nc(N3CCN(C(=O)CS(=O)(=O)c4ccc(F)cc4)CC3)sc2c1	none (no result: CHX counter, LmPK inh, RE007 growth inh, Giardia FBPA inh, Shiga inhibitor)
CCOc1cc(S(=O)(=O)NC2CCCCCC2)ccc1F	Shiga inhibitor 41
COc1cccc(N=CC2=C(O)CCCC2=O)c1	CHX counter 30, RE007 growth inh 40µM
COc1ccc2c(c1OC)C(=O)N(c1ccc(C)cc1)C2	CHX counter 54, Shiga inhibitor 86
CCCCOc1ccc(CNC(=O)c2cc3n(n2)CCCN(Cc2ccc(C)cc2)C3=O)cc1	none (no result: CHX counter, LmPK inh, RE007 growth inh, Giardia FBPA inh, Shiga inhibitor)
N#Cc1ccsc1NC(=O)CSc1ncn[nH]1	none
CC(=O)NC(Cc1ccc(F)cc1)C(=O)NC1CCN(C(=O)Nc2ccc(F)cc2)CC1 (configuration not stated)	none
O=C1CNC(=O)/C(=C/c2cccs2)N1	none
O=C(C=Cc1ccccc1F)c1ccccc1	RE007 growth inh inconclusive (no result: CHX counter, LmPK inh, Giardia FBPA inh, Shiga inhibitor)
